One may read the Inhibition as the drop in the measured response relative to a control, in per cent.

This is an account of results in ChEMBL document CHEMBL4513146, “CO-ADD screening of Karazin Kharkiv National University (Ukraine) compounds”.

Results with a measured potency or affinity are listed apart.

One experiment concerns Klebsiella pneumoniae. The following applies: Concentration 32 ug.mL-1;; ASSAY_TEST Inhibition of Bacterial Growth; detection method Absorption (OD600); MEDIA CAMHB; plate type 384well; NBS; CORNING #3640; time 18 hr.
In a further experiment the test system is Candida albicans. The following applies: Concentration 32 ug.mL-1; ASSAY_TEST Inhibition of Fungal Growth; detection method Absorption (OD530).
The next experiment relates to Cryptococcus neoformans. The following applies: Concentration 32 ug.mL-1; ASSAY_TEST Inhibition of Fungal Growth; detection method Resazurin; Absorption (OD600-OD570); plate type 384well; NBS; CORNING #3640. Background: Resazurin is reduced to fluorescent resorufin, in cell work by metabolically active cells.

Regarding `Cc1ccc(Oc2nc3ccccc3n3c(=O)n(CC(=O)Nc4ccc5c(c4)OCO5)nc23)cc1`, the Inhibition with Klebsiella pneumoniae is listed as 4.57%; in the experiment with Candida albicans it was 10.98%; with Cryptococcus neoformans, -25.85%.

For `COc1ccc(N(Cc2cc(F)cc(F)c2)S(=O)(=O)c2ccc3nnc(C)n3c2)cc1`, the Inhibition is given as 10.99% in the experiment with Klebsiella pneumoniae, 0.79% in the experiment with Candida albicans and -7.83% in the experiment on Cryptococcus neoformans.

For the compound `Cc1cc(C)c(NC(=O)Cn2nc3ccc(SCc4ccc(Cl)cc4)nn3c2=O)c(C)c1`, the Inhibition is given as 3.59% with Klebsiella pneumoniae, 6.58% in the experiment on Candida albicans and -25.9% in the experiment on Cryptococcus neoformans.

With `COc1cccc(-n2ccn3c(SCC(=O)Nc4cccc(F)c4)nnc3c2=O)c1`, the Inhibition is given as 0.65% in the experiment with Klebsiella pneumoniae, 10.45% in the experiment with Candida albicans and -5.71% in the experiment on Cryptococcus neoformans.

Consider `Cc1cccc(CN(c2ccc(Cl)cc2)S(=O)(=O)c2cccn3c(C)nnc23)c1`, for which the Inhibition in the experiment with Klebsiella pneumoniae was 9.48%; in the experiment on Candida albicans it was 1.95%; with Cryptococcus neoformans, -9.68%.

As to `CCc1ccc(Cn2c(=O)c3sccc3n3c(=O)n(Cc4c(F)cccc4Cl)nc23)cc1`, the Inhibition with Klebsiella pneumoniae was 5.71%; in the experiment with Candida albicans it was 1.83%; in the experiment with Cryptococcus neoformans, -25.59%.

`O=C(CSc1nnc2c(=O)n(-c3ccccc3)ccn12)Nc1cc(F)ccc1F`: the Inhibition was -0.92% in the experiment on Klebsiella pneumoniae, 1.57% in the experiment on Candida albicans and -15% with Cryptococcus neoformans.

`Cc1ccc(N(Cc2ccccc2)S(=O)(=O)c2ccc3nncn3c2)cc1F`: the Inhibition with Klebsiella pneumoniae is listed as 4.64%; in the experiment on Candida albicans, 0.48%; in the experiment on Cryptococcus neoformans, -7.94%.

In the case of `Cc1ccc(-c2ccc3nn(Cc4ccc(N5CCCC5=O)cc4)c(=O)n3n2)cc1`, the Inhibition in the experiment with Klebsiella pneumoniae is given as 8.04%; in the experiment on Candida albicans, 1.53%; in the experiment on Cryptococcus neoformans it was -7.16%.

On to `Cc1cc(C)cc(NC(=O)Cn2nc3ccc(-c4ccc(C)c(C)c4)nn3c2=O)c1`, for which the values for the Inhibition in the experiment on Klebsiella pneumoniae, in the experiment on Candida albicans and in the experiment with Cryptococcus neoformans were 5.54%, 21.88% and -18.49%, respectively.

Take `O=C(Cn1nc2c3sc(N4CCCC4)nc3ncn2c1=O)Nc1ccc(F)c(Cl)c1`: the values for the Inhibition with Klebsiella pneumoniae, in the experiment on Candida albicans and in the experiment on Cryptococcus neoformans were 20.21%, 4.41% and -11.29%, respectively.

On to `Cc1ccc(NC(=O)Cn2nc3c(N4CCOCC4)nccn3c2=O)cc1Cl`, for which the figures for the Inhibition in the experiment on Klebsiella pneumoniae, with Candida albicans and in the experiment with Cryptococcus neoformans were 6.31%, 3.12% and -5.46%, respectively.

For the compound `COc1cccc(-n2ccn3c(SCC#N)nnc3c2=O)c1`, the values for the Inhibition in the experiment with Klebsiella pneumoniae, in the experiment on Candida albicans and with Cryptococcus neoformans were 2.74%, 3.51% and -7.4%, respectively.

For `Cc1c(Cl)cccc1NC(=O)Cn1nc2c(SCc3ccccc3)nccn2c1=O`, the Inhibition in the experiment on Klebsiella pneumoniae is on record as 1.96%; in the experiment with Candida albicans it was 2.12%; with Cryptococcus neoformans, -7.14%.

Regarding `Cc1ccc(-c2ccc3nn(CC(=O)Nc4ccc(Br)cc4)c(=O)n3n2)cc1C`, the results for the Inhibition with Klebsiella pneumoniae, in the experiment with Candida albicans and with Cryptococcus neoformans were 12.28%, 10.19% and -18.48%, respectively.

For `CCc1ccc(N(Cc2ccccc2F)S(=O)(=O)c2cccn3c(C)nnc23)cc1`, the Inhibition in the experiment on Klebsiella pneumoniae is 6.64%; with Candida albicans, 0.88%; in the experiment with Cryptococcus neoformans, -9.4%.

In the case of `CCc1nnc2c(SCC(=O)Nc3ccc(C(=O)OC)cc3)nc3ccccc3n12`, the values for the Inhibition with Klebsiella pneumoniae, in the experiment with Candida albicans and in the experiment with Cryptococcus neoformans were 5.41%, 4.91% and -21.71%, respectively.

With `Cc1cccc(NC(=O)Cn2nc3ccc(-c4ccc(C)c(C)c4)nn3c2=O)c1`, the results for the Inhibition with Klebsiella pneumoniae, in the experiment on Candida albicans and in the experiment on Cryptococcus neoformans were -0.51%, -1.03% and -12.34%, respectively.

On to `Cc1cc(C)c(NC(=O)Cn2nc3n(C)c(=O)c4c(c(-c5ccccc5)cn4C)n3c2=O)c(C)c1`, for which the Inhibition in the experiment on Klebsiella pneumoniae was 4.68%; in the experiment on Candida albicans it was 0.24%; in the experiment with Cryptococcus neoformans, -1.33%.

Take `Cc1cc(C)cc(N(Cc2ccc(F)cc2)S(=O)(=O)c2cccn3cnnc23)c1`: the Inhibition in the experiment on Klebsiella pneumoniae is listed as 7.95%; with Candida albicans, 1.02%; in the experiment with Cryptococcus neoformans, -10.98%.

For `COc1ccc(NC(=O)Cn2nc3nc(Nc4ccc(F)cc4)ccn3c2=O)cc1F`, the Inhibition in the experiment with Klebsiella pneumoniae is listed as 11.34%; in the experiment with Candida albicans, 0.24%; in the experiment with Cryptococcus neoformans, -11.45%.

In the case of `COc1ccccc1CNC(=O)Cn1nc2c(N3CCSCC3)nccn2c1=O`, the figures for the Inhibition with Klebsiella pneumoniae, in the experiment with Candida albicans and in the experiment on Cryptococcus neoformans were 3.04%, 3.29% and -6.25%, respectively.

Take `O=C(Cn1nc2c3c4c(sc3ncn2c1=O)CCCC4)Nc1ccc2c(c1)OCO2`: the Inhibition is given as 4.23% in the experiment with Klebsiella pneumoniae, 4.71% in the experiment on Candida albicans and -14.52% in the experiment with Cryptococcus neoformans.

As for `CN(Cc1ccccc1)C(=O)CSc1nnc2c3cc(-c4ccccc4)nn3ccn12`, the figures for the Inhibition with Klebsiella pneumoniae, in the experiment on Candida albicans and in the experiment with Cryptococcus neoformans were -0.25%, 2.03% and -6.97%, respectively.

Take `Cc1nnc2c(=O)n(CC(=O)Nc3cccc(Br)c3)c3ccccc3n12`: the values for the Inhibition in the experiment with Klebsiella pneumoniae, in the experiment on Candida albicans and in the experiment with Cryptococcus neoformans were 7.61%, -0.15% and -11.02%, respectively.

Consider `O=c1c2sccc2n2c(=O)n(Cc3ccc(F)cc3)nc2n1Cc1cccs1`, for which the Inhibition with Klebsiella pneumoniae is listed as 10.32%; in the experiment on Candida albicans, 43.23%; in the experiment with Cryptococcus neoformans it was -26.83%.

On to `O=S(=O)(c1ccc2nncn2c1)N(Cc1cc(F)cc(F)c1)c1cc(F)cc(F)c1`, for which the Inhibition was -2.94% in the experiment with Klebsiella pneumoniae, 0.05% in the experiment on Candida albicans and -3.18% in the experiment on Cryptococcus neoformans.

For `Cc1ccc(NC(=O)CSc2nnc3ccc(C(=O)Nc4cccc(F)c4)cn23)cc1F`, the Inhibition in the experiment with Klebsiella pneumoniae is 6.03%; with Candida albicans, -0.33%; in the experiment with Cryptococcus neoformans, -4.6%.

With `Cc1cc2nn(CC(=O)Nc3ccc4c(c3)OCCO4)c(=O)n2c(Nc2ccccc2C)n1`, the Inhibition in the experiment with Klebsiella pneumoniae is reported as 6.73%; in the experiment with Candida albicans, 7.15%; with Cryptococcus neoformans, -3.99%.

On to `CCOc1ccc(NC(=O)Cn2c(=O)c3nnc(C(C)C)n3c3ccccc32)cc1`, for which the values for the Inhibition with Klebsiella pneumoniae, in the experiment on Candida albicans and with Cryptococcus neoformans were 4.3%, 1.75% and -9.3%, respectively.

As to `Cc1ccc(Oc2nccn3c(=O)n(CC(=O)Nc4ccc(Br)cc4)nc23)cc1`, the Inhibition in the experiment on Klebsiella pneumoniae is listed as 6.74%; in the experiment on Candida albicans, 10.23%; in the experiment on Cryptococcus neoformans, -16.67%.
